# Measurements: PubChem BioAssay AID2540 (Sanford-Burnham Center for Chemical Genomics, 2010)
# The whole screen tested about 330,000 compounds, of which about 4,100 (1.2%) were called active. The full list was thinned out, with actives kept by preference. A number with no mark means an inactive call. No stated cut-off is given here; in the data, active means inhibition above about 50%; inactive means the rest.
# Target: Sentrin-specific protease 8 (Homo sapiens) (UniProt Q96LD8)
# Test: SENP8 protease inhibitors, primary screen, biochemical, luminescence (AID 2540)
# Details: purified SENP8, Z-RLRGG-aminoluciferin cleavage, at 10 µM, hits give high values
# Sequence of Sentrin-specific protease 8 (Homo sapiens) (Q96LD8 whole entry, looked up): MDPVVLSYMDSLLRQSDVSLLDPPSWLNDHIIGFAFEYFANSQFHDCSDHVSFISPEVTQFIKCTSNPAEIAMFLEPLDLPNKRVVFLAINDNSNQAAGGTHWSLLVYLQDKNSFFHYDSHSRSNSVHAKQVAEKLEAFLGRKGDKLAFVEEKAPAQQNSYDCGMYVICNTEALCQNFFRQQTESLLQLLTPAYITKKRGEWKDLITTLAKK
row,SMILES,inhibition
1,Cc1cccc(NC(=O)c2cc(N3C(=O)CCC3=O)ccc2Cl)n1,-1.19%
2,Cc1cccc(Nc2ccccc2C(=O)NCc2ccco2)c1C,-4.58%
3,c1ccc(CCc2nc(-c3ccncc3)no2)cc1,-9.99%
4,CNC(C)C#Cc1ccc2sc3cc(OC)c(OC)cc3c(=O)c2c1 (configuration not stated),70.5% (active)
5,COc1ccc(Nc2nc(-c3ccccc3)cs2)cc1,82.8% (active)
6,CC(C)CC(=O)N/C(N)=N/c1nc2ccccc2s1,17%
7,COc1ccc(OC)c(-c2csc(-c3cccs3)n2)c1,-5.23%
8,COc1ccccc1N1CC(O)=C(c2nc3ccccc3s2)C1=N,-8.72%
9,Cc1ccccc1NCC(=O)N/N=C\c1ccc([N+](=O)[O-])s1,33%
10,Nc1nc(NCc2ccccc2)n(-c2ccccc2)n1,4.17%
11,CC(C)n1cnc2c(NCc3ccccc3)cc(OCC3CCN(C)CC3)cc21,44.5%
12,CC1CCC2(CC1)NC(=O)N(CC(=O)c1cccn1C)C2=O (configuration not stated),-3.15%
13,CCOC(=O)C1CCCCN1Cc1ccc(OC)c(OC)c1OC (configuration not stated),-0.162%
14,O=C(NCCc1ccco1)C(=O)NCCC1CCCCN1S(=O)(=O)c1ccccc1 (configuration not stated),2.72%
15,COC(=O)C1=CN(c2ccc(F)c(F)c2)C=C(C(=O)OC)C1c1ccc([N+](=O)[O-])cc1,-9.67%
16,COc1ccc(C)cc1NC(=O)CSc1nnc2ccc(-c3ccccn3)nn12,4.77%
17,Cc1ccc(CNC(=O)CCNS(=O)(=O)c2ccc(Br)s2)cc1,-3.11%
18,O=C(NCC1CC1)c1onc(CSc2ccccc2)c1C(=O)NCC1CC1,1.24%
19,CC(C)CCN1C(=O)c2ccc(C(=O)Nc3cccc(S(N)(=O)=O)c3)cc2C1=O,-8.58%
20,Cc1c(O)c(C)c2c(c1O)C(=O)C[C@@H](c1ccccc1)O2,6.05%
21,CCCOc1ccc(C2=CSC3=NCCN23)cc1Cl,-25.9%
22,Cc1ccc(Nc2cc(C)nc3c(C)ccc([N+](=O)[O-])c23)cc1,-13.4%
23,COc1ccc(-c2nc(-c3ccccc3)no2)c(OC)c1,98% (active)
24,Cc1ccc(NC(=O)Nc2nnc(-c3ccncc3)s2)cc1,-9.37%
25,CSc1sc(C(=O)NC(=O)NCc2cccnc2)c(C)c1-c1ccon1,4.14%

row,SMILES,inhibition
1,Cc1cccc(C)c1NC(=O)CNC(=O)c1ccc2c(c1)OCCO2,-10.7%
2,Cc1cc(C(F)(F)F)nn1CC(=O)N1CCCC1,-6.86%
3,CN(C)C(=O)c1ccc(NC(=O)COC(=O)c2cc3c(s2)CCCCC3)cc1,-5.57%
4,Cc1cc(C)c(C#N)c(SCS(=O)c2ccc(C(C)(C)C)cc2)n1 (configuration not stated),-4.22%
5,CN(Cc1c(F)cccc1Cl)C(=O)CNC(=O)c1ccc2c(c1)OCO2,-2.64%
6,c1ccc(-c2noc(-c3cccs3)n2)nc1,88.9% (active)
7,CCCN1CC=C2C(C#N)=C(N)C(C#N)(C#N)C(c3cc(OC)ccc3OC)C2C1 (configuration not stated),0.594%
8,Cc1ccc(-c2cn(S(=O)(=O)c3cccc([N+](=O)[O-])c3)nc2N)cc1,-7.7%
9,CC(CNc1ccc([N+](=O)[O-])cc1)NC(=O)c1ccccc1Br (configuration not stated),0%
10,O=S(=O)(c1cccs1)N1CCc2ccccc2C1,-2.48%
11,CN1C(C(=O)NCc2ccco2)CC2Cn3c(nc4ccccc43)C21 (configuration not stated),-18.3%
12,O=C(Nc1cccc2cccnc12)c1cccc(Cl)c1,8.84%
13,Cc1ccccc1Nc1nc(N)nc(COC(=O)CCC(=O)c2ccc(F)cc2)n1,-5.5%
14,CCCC(C(=O)n1nc(C)cc1C)C(NS(=O)(=O)c1ccc(C)cc1)c1ccccc1 (configuration not stated),-2.3%
15,COc1ccc(CCNC(=O)CCn2c(=O)c3ccccc3n(CC(=O)NCC3CCCO3)c2=O)cc1OC (configuration not stated),-9.64%
16,CC(C(=O)N1CCOCC1)N1c2cccc3cccc(c23)S1(=O)=O (configuration not stated),3.41%
17,CCC(=O)c1ccc(OCC(=O)OCC(=O)NC2CCCCCC2)cc1,-0.587%
18,Cc1ccc(/C=N/NC(=O)c2cc3ccccc3cc2O)o1,55.8% (active)
19,Cc1ccc(C)c(NC(=O)CSc2nc3c(oc4ccccc43)c(=O)n2-c2ccccc2)c1,-0.496%
20,CN(Cc1nc2ccccc2s1)C(=O)c1ccc(F)cc1,-4.17%
21,CCOc1ccc(S(=O)(=O)N2CCC(C(=O)NCC(=O)Nc3cccc(Cl)c3C)CC2)cc1,3.22%
22,CN(C)CCCN(C(=O)c1ccc(S(=O)(=O)N2CCCCCC2)cc1)c1nc2cc3c(cc2s1)OCCO3,6.61%
23,O=C(Cn1c(=S)nc2ccccn21)N1CCc2ccccc2C1,0.682%
24,O=C(COC(=O)c1ncc(Cl)c(Cl)c1Cl)NC1CCS(=O)(=O)C1 (configuration not stated),-7.58%
25,CC(C)N(C(=O)Cn1cc(SCC(=O)N2CCCC2)c2ccccc21)C(C)C,55.6% (active)

row,SMILES,inhibition
1,C/C(=N\Nc1nncc2ccccc12)c1ccc(Cl)c([N+](=O)[O-])c1,5.46%
2,O=C(O)/C=C/C(=O)NNc1ccc([N+](=O)[O-])cc1,69.3% (active)
3,CC(C)c1ccc(C(=O)OC2CCOC2=O)cc1 (configuration not stated),2.09%
4,O=C(/C=C/c1ccco1)NC(=S)Nc1ccccc1Br,-6.97%
5,N/C(=N\OC(=O)CCC1CCCCC1)c1ccccn1,70.6% (active)
6,C(=N\Nc1ccc2ccccc2n1)/c1ccc2c(c1)OCO2,93.1% (active)
7,C=CCN(C(=O)Nc1ccc2c(c1)nc(C)n2C)c1ccccc1,0.305%
8,CCCCNC(=O)c1ccccc1NC(=O)c1ccccc1N(C)S(C)(=O)=O,-5.03%
9,O=C(CSc1cccc[n+]1[O-])NCCCc1ccccc1,3.26%
10,Cc1nc(-c2ccc([N+](=O)[O-])cc2)c(-c2ccccc2)o1,-11%
11,Cc1nc(N2CCCCC2)sc1C=O,1.41%
12,CCC1(CC)Cc2ccccc2-c2nc(CCl)[nH]c(=O)c21,1.95%
13,COC(=O)c1ccc(NCC(=O)N2CCCCCC2)cc1,-5.06%
14,CCN(CC)C(=O)CSc1ncnc2c1cnn2-c1ccccc1,2.66%
15,Cc1nn(CC(=O)Nc2ccc(F)cc2)c(=O)c2ccccc12,1.21%
16,CCN1C(=O)C(C(=O)NC(C)c2ccccc2)C2CC1(C)Oc1ccccc12 (configuration not stated),7.17%
17,CNC(=O)c1sc(NCc2ccccc2OC)nc1C,0.124%
18,Cc1ccc(NS(=O)(=O)c2ccc(C(C)C)cc2)cc1S(=O)(=O)N1CCOCC1,-8.64%
19,Cc1ccc(NC(=O)c2cc(-c3ccccc3O)n[nH]2)cc1C,-13.8%
20,O=C(NC(=S)N1CCCCC1c1cccnc1)c1ccccc1 (configuration not stated),-8.93%
21,O=C(Nc1ccn(Cc2ccccc2)n1)c1n[nH]c([N+](=O)[O-])c1Cl,97.2% (active)
22,Brc1ccc2nc(N3CCCC3)sc2c1,85.2% (active)
23,CC(=O)Nc1ccc(S(=O)(=O)N2CCn3cccc3C2C)cc1 (configuration not stated),-4.04%
24,CCN(CC)CCNc1nc(-c2ccc(OC(F)F)cc2)c(C)s1,-5.12%
25,COc1cc(SC)ccc1C(=O)Nc1cc(C)ccn1,39%

row,SMILES,inhibition
1,COCCCN(C(=O)CSCc1ccc(C)cc1)c1c(N)n(Cc2ccccc2)c(=O)[nH]c1=O,-5.5%
2,Clc1ccc(Nc2nc(-c3cccs3)cs2)nc1,10.9%
3,O=C(OCc1ccccc1F)c1ccc2c(c1)OCCO2,80.2% (active)
4,CC(=O)Oc1ccc(-c2nc3c(C)cccc3c(=O)o2)cc1,-1.45%
5,O=C(COC(=O)c1ccncc1)c1ccccc1,-23.2%
6,COc1ccc(N=C(C)c2sc3ccccc3c2O)cc1,74% (active)
7,Fc1ccc(COc2ccc(-c3nnco3)cc2)cc1,52.5% (active)
8,O=C(COC(=O)c1cnc(Cl)c(Cl)c1)NCc1ccco1,-1.98%
9,O=c1c(-c2ccccc2)coc2cc(O)ccc12,55% (active)
10,Cc1ccc2nc(/C(C#N)=C\c3ccc(OC(=O)c4cccs4)cc3)[nH]c2c1,3.01%
11,O=C(Nc1ccc(N2CCCC2=O)cc1)c1cncc(Br)c1,-0.181%
12,CCOc1ccc(-c2nnc(-c3ccco3)o2)cc1,73.3% (active)
13,O=C(Nc1nnc(S(=O)(=O)N2CCCCCC2)s1)c1cccc(Br)c1,71.5% (active)
14,O=C(O)c1ccc(/C=N/Nc2nc(N3CCCCC3)nc(N3CCCCC3)n2)cc1,-10.8%
15,O=C(/C=C/c1ccc2c(c1)OCCO2)c1ccc(O)cc1,76.9% (active)
16,Cc1cc(C)c(NC(=S)N2CCCC2C(=O)O)c(C)c1 (configuration not stated),-2.97%
17,CCCCOc1ccc(-c2ncc(C(=O)OCC)c(N)n2)cc1,-12.4%
18,CSc1nnc2ccc(-c3ccc(C)cc3)nn12,-14.2%
19,CCCCNC(=O)N1CCN(S(C)(=O)=O)CC1,-11%
20,COc1ccc(NC(=O)CN(C)C(=O)Cc2coc3cc(C)c(C)cc23)cc1,-3.13%
21,COc1ccc(C)cc1N(C)C(=O)c1coc(=O)c2ccccc12,-8.47%
22,COc1ccccc1-c1nnc(-c2ccc(F)cc2)o1,24.5%
